# From publication PMC7862700, “An all-to-all approach to the identification of sequence-specific readers for epigenetic DNA modifications on cytosine”
# What was measured:
# Assay in all cases: DAPPL (digital affinity profiling via proximity ligation, sequencing); 10 mM Tris-HCl pH 7.5, 50 mM NaCl, 1 mM DTT, 4% glycerol, room temperature, 30 min; GST-TFs on glutathione beads, 16-mer random dsDNA library, 0.1% formaldehyde crosslink after washing; high values mean tight binding
# FLI1 = target: T1, FLI1 (Homo sapiens, UniProt Q01543 1-452); conditions: protein: recombinant; tags: N-terminal GST; dsDNA, one strand shown
# T1 sequence: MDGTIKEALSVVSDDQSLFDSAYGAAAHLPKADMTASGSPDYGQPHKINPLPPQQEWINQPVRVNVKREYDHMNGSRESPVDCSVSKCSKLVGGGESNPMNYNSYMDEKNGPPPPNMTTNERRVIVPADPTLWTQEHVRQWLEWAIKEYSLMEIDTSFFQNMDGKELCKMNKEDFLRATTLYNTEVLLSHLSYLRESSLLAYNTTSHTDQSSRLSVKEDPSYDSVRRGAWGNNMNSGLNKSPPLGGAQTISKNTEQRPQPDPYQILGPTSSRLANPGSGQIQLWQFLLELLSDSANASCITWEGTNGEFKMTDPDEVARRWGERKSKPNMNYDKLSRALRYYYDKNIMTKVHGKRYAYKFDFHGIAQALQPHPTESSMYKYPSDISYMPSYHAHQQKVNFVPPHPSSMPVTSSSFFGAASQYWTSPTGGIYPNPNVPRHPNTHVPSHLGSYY
# How it was run: (§1)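 GST fusions of human transcription factors were expressed in yeast and captured with glutathione beads. Once given DNA barcodes and pooled alongside a tag-only sample, they were incubated for 30 min at room temperature with 200 nmole of a random double-stranded 16-mer DNA library in Tris/NaCl/DTT/glycerol buffer, then washed, crosslinked (0.1% formaldehyde), proximity-ligated, PCR-amplified and sequenced on an Illumina NextSeq500. The binding signal of each hexamer is its read frequency for a factor divided by its frequency for the tag-only sample.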
# ELK1 = target: T2, ELK1 (Homo sapiens, UniProt P19419 1-428); conditions: protein: recombinant; tags: N-terminal GST; dsDNA, one strand shown
# T2 sequence: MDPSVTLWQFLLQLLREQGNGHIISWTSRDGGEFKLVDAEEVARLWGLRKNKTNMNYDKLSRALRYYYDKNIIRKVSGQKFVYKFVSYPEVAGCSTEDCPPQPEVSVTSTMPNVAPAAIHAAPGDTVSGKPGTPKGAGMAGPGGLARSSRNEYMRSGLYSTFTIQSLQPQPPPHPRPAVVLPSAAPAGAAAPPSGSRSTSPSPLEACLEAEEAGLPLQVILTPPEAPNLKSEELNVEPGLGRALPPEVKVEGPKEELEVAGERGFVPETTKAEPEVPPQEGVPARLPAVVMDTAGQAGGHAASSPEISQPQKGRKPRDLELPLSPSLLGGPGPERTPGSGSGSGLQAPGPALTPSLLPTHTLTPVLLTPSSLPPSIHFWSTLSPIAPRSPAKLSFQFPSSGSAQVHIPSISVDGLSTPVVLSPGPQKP
# How it was run: as §1
# GABPA = target: T3, GABPA (Homo sapiens, UniProt Q06546 1-454); conditions: protein: recombinant; tags: N-terminal GST; dsDNA, one strand shown
# T3 sequence: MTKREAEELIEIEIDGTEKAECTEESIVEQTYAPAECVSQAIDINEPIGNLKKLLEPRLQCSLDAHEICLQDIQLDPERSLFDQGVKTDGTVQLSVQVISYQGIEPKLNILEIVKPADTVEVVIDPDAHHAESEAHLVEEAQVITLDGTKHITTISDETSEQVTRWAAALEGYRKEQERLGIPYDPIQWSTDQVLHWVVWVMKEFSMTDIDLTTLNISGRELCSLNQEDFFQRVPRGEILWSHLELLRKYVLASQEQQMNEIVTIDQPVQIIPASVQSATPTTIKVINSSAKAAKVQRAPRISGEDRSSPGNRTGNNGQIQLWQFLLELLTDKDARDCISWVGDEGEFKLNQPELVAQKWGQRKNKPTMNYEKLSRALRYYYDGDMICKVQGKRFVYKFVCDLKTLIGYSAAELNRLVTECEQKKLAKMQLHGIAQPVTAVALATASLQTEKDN
# How it was run: as §1
# ERG = target: T4, ERG (Homo sapiens, UniProt P11308 1-479); conditions: protein: recombinant; tags: N-terminal GST; dsDNA, one strand shown
# T4 sequence: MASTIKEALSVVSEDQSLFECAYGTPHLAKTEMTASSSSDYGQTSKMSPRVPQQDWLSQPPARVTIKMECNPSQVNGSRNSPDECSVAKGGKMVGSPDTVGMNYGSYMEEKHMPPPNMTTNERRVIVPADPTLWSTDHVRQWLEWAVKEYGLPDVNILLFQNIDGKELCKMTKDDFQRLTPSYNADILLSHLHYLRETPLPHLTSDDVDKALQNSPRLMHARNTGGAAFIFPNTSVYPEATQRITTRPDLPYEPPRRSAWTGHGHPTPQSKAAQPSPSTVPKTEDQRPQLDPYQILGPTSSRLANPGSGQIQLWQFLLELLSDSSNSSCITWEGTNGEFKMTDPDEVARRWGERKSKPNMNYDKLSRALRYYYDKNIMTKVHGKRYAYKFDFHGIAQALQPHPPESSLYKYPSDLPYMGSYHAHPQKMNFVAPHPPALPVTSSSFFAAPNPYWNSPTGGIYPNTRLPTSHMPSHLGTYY
# How it was run: as §1
# ELF1 = ELF1 (Homo sapiens, UniProt P32519 1-619); conditions: protein: recombinant; tags: N-terminal GST; dsDNA, one strand shown
# Chain of ELF1 (P32519 whole entry): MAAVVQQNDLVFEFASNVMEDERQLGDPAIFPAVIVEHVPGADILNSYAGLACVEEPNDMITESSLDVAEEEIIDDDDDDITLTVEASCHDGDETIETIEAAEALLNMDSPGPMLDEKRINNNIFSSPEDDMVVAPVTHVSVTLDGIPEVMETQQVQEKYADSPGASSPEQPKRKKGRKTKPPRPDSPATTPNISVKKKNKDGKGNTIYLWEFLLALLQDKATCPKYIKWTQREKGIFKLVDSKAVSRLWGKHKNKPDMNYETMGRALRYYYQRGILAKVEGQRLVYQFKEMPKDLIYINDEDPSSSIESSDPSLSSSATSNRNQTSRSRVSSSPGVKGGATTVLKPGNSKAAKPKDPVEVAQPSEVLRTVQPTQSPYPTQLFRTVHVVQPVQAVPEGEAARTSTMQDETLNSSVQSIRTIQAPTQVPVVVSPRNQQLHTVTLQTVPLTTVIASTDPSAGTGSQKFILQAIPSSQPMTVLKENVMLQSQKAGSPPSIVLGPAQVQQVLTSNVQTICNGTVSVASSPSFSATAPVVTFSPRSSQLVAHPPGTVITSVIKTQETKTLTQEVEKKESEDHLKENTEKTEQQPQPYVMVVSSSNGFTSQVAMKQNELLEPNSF
# How it was run: as §1
# EHF = target: T5, EHF (Homo sapiens, UniProt Q9NZC4 1-300); conditions: protein: recombinant; tags: N-terminal GST; dsDNA, one strand shown
# T5 sequence: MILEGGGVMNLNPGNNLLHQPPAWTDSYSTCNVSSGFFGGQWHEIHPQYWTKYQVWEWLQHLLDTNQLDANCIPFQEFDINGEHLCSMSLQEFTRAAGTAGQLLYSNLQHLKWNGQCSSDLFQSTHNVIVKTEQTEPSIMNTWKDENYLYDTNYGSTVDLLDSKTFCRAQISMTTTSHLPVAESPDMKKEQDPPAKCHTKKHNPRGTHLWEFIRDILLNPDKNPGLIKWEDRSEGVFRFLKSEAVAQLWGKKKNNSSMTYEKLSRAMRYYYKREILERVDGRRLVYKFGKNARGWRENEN
# How it was run: as §1
# SPI1 = SPI1 (Homo sapiens, UniProt P17947 1-270); conditions: protein: recombinant; tags: N-terminal GST; dsDNA, one strand shown
# How it was run: as §1
# SPIB = SPIB (Homo sapiens, UniProt Q01892 1-262); conditions: protein: recombinant; tags: N-terminal GST; dsDNA, one strand shown
# Chain of SPIB (Q01892 whole entry): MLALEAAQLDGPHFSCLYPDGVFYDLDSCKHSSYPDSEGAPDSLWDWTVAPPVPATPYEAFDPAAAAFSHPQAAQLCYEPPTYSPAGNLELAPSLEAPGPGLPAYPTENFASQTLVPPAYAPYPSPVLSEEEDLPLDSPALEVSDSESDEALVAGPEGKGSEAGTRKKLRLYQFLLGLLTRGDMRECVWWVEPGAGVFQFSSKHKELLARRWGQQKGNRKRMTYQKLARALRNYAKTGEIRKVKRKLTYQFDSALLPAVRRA
# How it was run: as §1
# ELK3 = target: T6, ELK3 (Homo sapiens, UniProt P41970 1-407); conditions: protein: recombinant; tags: N-terminal GST; dsDNA, one strand shown
# T6 sequence: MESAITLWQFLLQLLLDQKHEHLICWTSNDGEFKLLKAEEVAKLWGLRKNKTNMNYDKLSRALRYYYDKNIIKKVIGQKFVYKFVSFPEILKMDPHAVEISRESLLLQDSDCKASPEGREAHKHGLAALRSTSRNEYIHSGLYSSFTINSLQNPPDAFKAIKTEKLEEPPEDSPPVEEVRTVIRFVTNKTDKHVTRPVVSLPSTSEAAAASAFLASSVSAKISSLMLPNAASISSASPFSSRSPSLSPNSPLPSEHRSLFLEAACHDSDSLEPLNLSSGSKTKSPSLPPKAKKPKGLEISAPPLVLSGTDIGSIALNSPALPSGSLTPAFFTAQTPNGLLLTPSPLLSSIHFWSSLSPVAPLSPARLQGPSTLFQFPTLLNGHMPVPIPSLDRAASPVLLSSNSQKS
# How it was run: as §1
# FEV = target: T7, FEV (Homo sapiens, UniProt Q99581 1-238); conditions: protein: recombinant; tags: N-terminal GST; dsDNA, one strand shown
# T7 sequence: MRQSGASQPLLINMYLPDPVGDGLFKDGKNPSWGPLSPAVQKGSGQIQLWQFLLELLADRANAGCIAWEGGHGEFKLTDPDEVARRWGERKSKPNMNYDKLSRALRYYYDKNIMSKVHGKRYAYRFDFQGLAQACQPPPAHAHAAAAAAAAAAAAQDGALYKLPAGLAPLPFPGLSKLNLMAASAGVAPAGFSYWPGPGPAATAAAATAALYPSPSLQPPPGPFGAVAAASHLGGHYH
# How it was run: as §1
# ETV5 = ETV5 (Homo sapiens, UniProt P41161 1-510); conditions: protein: recombinant; tags: N-terminal GST; dsDNA, one strand shown
# Chain of ETV5 (P41161 whole entry): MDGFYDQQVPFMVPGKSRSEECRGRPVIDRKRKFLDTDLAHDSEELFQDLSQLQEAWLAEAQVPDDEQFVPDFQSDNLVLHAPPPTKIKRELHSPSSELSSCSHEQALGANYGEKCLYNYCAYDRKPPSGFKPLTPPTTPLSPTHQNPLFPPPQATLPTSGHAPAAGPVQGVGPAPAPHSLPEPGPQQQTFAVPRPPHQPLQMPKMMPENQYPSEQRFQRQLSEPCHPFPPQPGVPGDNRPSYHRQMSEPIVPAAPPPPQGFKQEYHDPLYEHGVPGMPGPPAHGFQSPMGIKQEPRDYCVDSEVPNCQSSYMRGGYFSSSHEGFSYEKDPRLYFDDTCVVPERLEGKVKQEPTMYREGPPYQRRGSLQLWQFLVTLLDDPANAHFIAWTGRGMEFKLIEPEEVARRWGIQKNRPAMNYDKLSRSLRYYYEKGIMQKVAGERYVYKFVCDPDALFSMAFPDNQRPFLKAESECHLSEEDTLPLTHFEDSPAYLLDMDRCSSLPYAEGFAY
# How it was run: as §1
# HSF1 = HSF1 (Homo sapiens, UniProt Q00613 1-529); conditions: protein: recombinant; tags: N-terminal GST; chain copies: 3; dsDNA, one strand shown
# Chain of HSF1 (Q00613 whole entry): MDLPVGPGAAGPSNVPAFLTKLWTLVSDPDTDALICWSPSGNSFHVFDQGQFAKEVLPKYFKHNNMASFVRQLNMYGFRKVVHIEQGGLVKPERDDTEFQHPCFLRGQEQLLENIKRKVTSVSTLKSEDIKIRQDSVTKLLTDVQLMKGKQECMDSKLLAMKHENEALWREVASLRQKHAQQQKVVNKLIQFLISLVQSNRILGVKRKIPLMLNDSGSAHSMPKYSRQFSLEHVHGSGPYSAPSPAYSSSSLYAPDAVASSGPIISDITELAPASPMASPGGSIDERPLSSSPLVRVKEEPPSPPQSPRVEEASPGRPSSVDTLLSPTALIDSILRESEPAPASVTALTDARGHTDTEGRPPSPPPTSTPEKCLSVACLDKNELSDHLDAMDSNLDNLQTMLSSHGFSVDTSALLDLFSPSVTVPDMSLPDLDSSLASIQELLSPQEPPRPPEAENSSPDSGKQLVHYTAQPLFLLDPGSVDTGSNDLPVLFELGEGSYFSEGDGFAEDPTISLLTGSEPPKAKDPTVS
# How it was run: as §1
# SPIC = target: T8, SPIC (Homo sapiens, UniProt Q8N5J4 1-248); conditions: protein: recombinant; tags: N-terminal GST; dsDNA, one strand shown
# T8 sequence: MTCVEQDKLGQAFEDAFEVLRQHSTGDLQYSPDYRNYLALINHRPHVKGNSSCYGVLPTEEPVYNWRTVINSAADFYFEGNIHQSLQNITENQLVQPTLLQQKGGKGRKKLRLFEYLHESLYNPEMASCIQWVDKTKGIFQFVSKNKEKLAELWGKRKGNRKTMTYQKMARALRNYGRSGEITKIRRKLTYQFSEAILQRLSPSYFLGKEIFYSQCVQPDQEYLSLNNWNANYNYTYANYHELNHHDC
# How it was run: as §1
# ELF4 = ELF4 (Homo sapiens, UniProt Q99607 1-663); conditions: protein: recombinant; tags: N-terminal GST; dsDNA, one strand shown
# Chain of ELF4 (Q99607 whole entry): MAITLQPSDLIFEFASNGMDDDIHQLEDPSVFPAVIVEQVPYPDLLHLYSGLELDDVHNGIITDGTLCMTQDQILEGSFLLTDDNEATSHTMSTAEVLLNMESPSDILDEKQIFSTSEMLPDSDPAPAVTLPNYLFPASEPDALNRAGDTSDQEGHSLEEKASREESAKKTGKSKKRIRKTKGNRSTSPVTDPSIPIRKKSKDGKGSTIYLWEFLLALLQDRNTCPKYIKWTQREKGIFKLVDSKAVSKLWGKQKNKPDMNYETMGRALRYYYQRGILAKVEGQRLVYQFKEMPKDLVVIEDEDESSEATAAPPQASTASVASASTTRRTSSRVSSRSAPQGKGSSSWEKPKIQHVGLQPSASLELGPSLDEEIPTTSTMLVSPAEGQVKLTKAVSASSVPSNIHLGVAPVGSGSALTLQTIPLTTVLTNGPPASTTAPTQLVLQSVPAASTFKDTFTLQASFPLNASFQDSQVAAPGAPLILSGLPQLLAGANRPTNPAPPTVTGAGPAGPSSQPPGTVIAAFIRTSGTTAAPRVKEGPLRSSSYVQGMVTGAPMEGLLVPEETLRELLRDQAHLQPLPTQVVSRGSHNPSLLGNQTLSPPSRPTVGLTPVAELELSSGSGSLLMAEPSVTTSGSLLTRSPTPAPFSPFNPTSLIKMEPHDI
# How it was run: as §1
# ELK4 = target: T9, ELK4 (Homo sapiens, UniProt P28324-2 1-405); conditions: protein: recombinant; tags: N-terminal GST; dsDNA, one strand shown
# T9 sequence: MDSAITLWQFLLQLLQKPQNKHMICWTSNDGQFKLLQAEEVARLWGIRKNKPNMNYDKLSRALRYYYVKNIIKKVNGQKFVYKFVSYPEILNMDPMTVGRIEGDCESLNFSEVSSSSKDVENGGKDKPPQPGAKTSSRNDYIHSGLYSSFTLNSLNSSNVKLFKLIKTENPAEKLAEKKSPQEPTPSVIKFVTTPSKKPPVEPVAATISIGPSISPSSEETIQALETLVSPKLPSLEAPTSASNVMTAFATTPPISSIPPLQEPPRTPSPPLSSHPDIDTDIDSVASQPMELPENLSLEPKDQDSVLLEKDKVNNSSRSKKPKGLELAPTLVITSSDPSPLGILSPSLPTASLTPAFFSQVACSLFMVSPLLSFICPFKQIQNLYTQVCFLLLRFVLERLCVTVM
# How it was run: as §1
# ETV2 = target: T10, ETV2 (Homo sapiens, UniProt O00321 1-342); conditions: protein: recombinant; tags: N-terminal GST; dsDNA, one strand shown
# T10 sequence: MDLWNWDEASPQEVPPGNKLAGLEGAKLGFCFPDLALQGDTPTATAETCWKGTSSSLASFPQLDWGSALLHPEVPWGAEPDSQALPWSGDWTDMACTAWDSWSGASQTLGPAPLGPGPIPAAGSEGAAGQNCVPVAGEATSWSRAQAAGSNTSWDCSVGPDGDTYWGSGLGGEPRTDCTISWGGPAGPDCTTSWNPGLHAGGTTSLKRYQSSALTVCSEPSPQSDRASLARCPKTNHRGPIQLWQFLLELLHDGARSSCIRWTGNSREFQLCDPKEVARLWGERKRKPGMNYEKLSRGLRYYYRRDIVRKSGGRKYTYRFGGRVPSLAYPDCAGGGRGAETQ
# How it was run: as §1
# ELF3 = target: T11, ELF3 (Homo sapiens, UniProt P78545 1-371); conditions: protein: recombinant; tags: N-terminal GST; dsDNA, one strand shown
# T11 sequence: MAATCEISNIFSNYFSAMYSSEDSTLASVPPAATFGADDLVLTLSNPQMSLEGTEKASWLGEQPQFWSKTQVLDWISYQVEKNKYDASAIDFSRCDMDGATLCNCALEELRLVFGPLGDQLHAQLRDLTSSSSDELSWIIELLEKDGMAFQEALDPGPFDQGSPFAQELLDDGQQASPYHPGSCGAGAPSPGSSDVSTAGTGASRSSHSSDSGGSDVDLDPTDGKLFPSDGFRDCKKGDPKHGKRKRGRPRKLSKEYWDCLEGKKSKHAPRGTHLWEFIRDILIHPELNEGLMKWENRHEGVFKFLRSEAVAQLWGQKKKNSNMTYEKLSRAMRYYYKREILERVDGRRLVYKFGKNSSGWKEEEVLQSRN
# How it was run: as §1
# CRX = CRX (Homo sapiens, UniProt O43186 1-299); conditions: protein: recombinant; tags: N-terminal GST; dsDNA, one strand shown
# Chain of CRX (O43186 whole entry): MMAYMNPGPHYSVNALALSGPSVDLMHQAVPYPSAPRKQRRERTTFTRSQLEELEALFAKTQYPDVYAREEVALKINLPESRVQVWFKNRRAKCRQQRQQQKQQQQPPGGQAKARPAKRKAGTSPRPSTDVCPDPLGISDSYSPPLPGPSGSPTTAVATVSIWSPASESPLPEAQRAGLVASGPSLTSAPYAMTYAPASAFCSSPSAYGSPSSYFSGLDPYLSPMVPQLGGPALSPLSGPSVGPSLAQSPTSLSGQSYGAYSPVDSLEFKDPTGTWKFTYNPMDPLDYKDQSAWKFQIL
# How it was run: as §1
# ETV1 = ETV1 (Homo sapiens, UniProt P50549 1-477); conditions: protein: recombinant; tags: N-terminal GST; dsDNA, one strand shown
# Chain of ETV1 (P50549 whole entry): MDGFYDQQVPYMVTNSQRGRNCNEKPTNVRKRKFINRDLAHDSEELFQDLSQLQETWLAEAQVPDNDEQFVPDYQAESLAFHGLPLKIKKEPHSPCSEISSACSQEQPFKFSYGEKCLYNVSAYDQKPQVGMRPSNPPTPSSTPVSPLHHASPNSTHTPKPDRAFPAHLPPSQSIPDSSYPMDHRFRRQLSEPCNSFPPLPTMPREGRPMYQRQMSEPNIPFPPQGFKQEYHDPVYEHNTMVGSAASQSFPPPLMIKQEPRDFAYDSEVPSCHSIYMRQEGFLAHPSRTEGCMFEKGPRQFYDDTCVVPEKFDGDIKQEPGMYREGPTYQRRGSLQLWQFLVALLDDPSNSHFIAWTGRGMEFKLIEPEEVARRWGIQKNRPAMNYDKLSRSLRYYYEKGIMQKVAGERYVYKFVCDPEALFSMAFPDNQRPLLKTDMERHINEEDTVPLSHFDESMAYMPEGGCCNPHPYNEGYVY
# How it was run: as §1
sequence,measurement,setting,value
AATTTG,binding signal,FLI1,"1.35 fold enrichment (6-mer frequency, TF over GST control)"
same,binding signal,ELK1,"1.22 fold enrichment (6-mer frequency, TF over GST control)"
same,binding signal,GABPA,"1.33 fold enrichment (6-mer frequency, TF over GST control)"
same,binding signal,ERG,"1.26 fold enrichment (6-mer frequency, TF over GST control)"
same,binding signal,ELF1,"1.26 fold enrichment (6-mer frequency, TF over GST control)"
same,binding signal,EHF,"1.23 fold enrichment (6-mer frequency, TF over GST control)"
same,binding signal,SPI1,"1.33 fold enrichment (6-mer frequency, TF over GST control)"
same,binding signal,SPIB,"1.34 fold enrichment (6-mer frequency, TF over GST control)"
same,binding signal,ELK3,"1.12 fold enrichment (6-mer frequency, TF over GST control)"
same,binding signal,FEV,"1.39 fold enrichment (6-mer frequency, TF over GST control)"
same,binding signal,ETV5,"1.25 fold enrichment (6-mer frequency, TF over GST control)"
same,binding signal,HSF1,"1.26 fold enrichment (6-mer frequency, TF over GST control)"
same,binding signal,SPIC,"1.41 fold enrichment (6-mer frequency, TF over GST control)"
same,binding signal,ELF4,"1.26 fold enrichment (6-mer frequency, TF over GST control)"
same,binding signal,ELK4,"1.34 fold enrichment (6-mer frequency, TF over GST control)"
same,binding signal,ETV2,"1.16 fold enrichment (6-mer frequency, TF over GST control)"
same,binding signal,ELF3,"1.32 fold enrichment (6-mer frequency, TF over GST control)"
same,binding signal,CRX,"1.33 fold enrichment (6-mer frequency, TF over GST control)"
same,binding signal,ETV1,"1.28 fold enrichment (6-mer frequency, TF over GST control)"
